# Paper PMC7862700, “An all-to-all approach to the identification of sequence-specific readers for epigenetic DNA modifications on cytosine”
# Legend:
# Assay in all cases: DAPPL (digital affinity profiling via proximity ligation, sequencing); 10 mM Tris-HCl pH 7.5, 50 mM NaCl, 1 mM DTT, 4% glycerol, room temperature, 30 min; GST-TFs on glutathione beads, 16-mer random dsDNA library, 0.1% formaldehyde crosslink after washing; high values mean tight binding
# FLI1 = target: T1, FLI1 (Homo sapiens, UniProt Q01543 1-452); conditions: protein: recombinant; tags: N-terminal GST; dsDNA, one strand shown
# T1 sequence: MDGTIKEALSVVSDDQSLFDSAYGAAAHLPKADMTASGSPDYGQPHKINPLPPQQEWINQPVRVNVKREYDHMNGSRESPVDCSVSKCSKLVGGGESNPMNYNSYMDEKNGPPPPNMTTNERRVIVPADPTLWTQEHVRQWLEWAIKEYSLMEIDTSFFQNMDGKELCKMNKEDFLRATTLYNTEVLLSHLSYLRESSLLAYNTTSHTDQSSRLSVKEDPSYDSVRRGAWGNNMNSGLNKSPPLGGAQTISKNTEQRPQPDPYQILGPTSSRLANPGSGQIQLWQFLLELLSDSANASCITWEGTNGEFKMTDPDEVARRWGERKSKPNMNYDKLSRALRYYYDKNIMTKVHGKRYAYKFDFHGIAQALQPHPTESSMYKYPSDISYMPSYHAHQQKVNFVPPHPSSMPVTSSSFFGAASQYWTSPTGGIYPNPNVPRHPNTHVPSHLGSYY
# Outline: (§1)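 A tag-only sample was pooled with DNA-barcoded human transcription factors that had been expressed in yeast as GST fusions and captured on glutathione beads. The pools were incubated for 30 min at room temperature with 200 nmole of a random double-stranded 16-mer DNA library in Tris/NaCl/DTT/glycerol buffer, then washed, crosslinked with 0.1% formaldehyde, proximity-ligated (BsaI/T4 ligase, 1 h, 37 °C), PCR-amplified and sequenced on an Illumina NextSeq500. Binding signal is each hexamer's read frequency for a factor divided by its frequency for the tag-only sample.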
# ELK1 = target: T2, ELK1 (Homo sapiens, UniProt P19419 1-428); conditions: protein: recombinant; tags: N-terminal GST; dsDNA, one strand shown
# T2 sequence: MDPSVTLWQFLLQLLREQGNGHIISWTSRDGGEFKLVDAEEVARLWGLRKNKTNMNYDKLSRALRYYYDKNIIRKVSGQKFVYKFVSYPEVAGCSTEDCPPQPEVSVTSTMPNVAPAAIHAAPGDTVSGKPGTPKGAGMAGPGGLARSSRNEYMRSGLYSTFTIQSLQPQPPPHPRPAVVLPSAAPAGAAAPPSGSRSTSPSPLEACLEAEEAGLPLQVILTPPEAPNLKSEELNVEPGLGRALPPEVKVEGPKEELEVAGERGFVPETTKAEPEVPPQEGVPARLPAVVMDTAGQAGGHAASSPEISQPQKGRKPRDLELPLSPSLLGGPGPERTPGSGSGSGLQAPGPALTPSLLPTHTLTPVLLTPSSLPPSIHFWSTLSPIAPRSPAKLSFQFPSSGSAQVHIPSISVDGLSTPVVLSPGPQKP
# Outline: as §1
# GABPA = target: T3, GABPA (Homo sapiens, UniProt Q06546 1-454); conditions: protein: recombinant; tags: N-terminal GST; dsDNA, one strand shown
# T3 sequence: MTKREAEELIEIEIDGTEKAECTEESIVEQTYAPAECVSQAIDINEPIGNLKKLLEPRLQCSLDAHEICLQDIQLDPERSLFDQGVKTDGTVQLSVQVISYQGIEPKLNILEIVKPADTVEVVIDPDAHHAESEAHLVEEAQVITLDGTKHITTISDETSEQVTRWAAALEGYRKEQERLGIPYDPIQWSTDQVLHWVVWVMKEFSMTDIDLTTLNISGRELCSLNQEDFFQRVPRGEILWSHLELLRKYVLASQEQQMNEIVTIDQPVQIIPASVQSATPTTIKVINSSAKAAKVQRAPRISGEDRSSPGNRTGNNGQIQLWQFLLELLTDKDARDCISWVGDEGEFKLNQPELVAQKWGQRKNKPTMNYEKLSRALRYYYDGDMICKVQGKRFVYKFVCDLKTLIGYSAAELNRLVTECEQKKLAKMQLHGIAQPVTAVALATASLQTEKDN
# Outline: as §1
# ERG = target: T4, ERG (Homo sapiens, UniProt P11308 1-479); conditions: protein: recombinant; tags: N-terminal GST; dsDNA, one strand shown
# T4 sequence: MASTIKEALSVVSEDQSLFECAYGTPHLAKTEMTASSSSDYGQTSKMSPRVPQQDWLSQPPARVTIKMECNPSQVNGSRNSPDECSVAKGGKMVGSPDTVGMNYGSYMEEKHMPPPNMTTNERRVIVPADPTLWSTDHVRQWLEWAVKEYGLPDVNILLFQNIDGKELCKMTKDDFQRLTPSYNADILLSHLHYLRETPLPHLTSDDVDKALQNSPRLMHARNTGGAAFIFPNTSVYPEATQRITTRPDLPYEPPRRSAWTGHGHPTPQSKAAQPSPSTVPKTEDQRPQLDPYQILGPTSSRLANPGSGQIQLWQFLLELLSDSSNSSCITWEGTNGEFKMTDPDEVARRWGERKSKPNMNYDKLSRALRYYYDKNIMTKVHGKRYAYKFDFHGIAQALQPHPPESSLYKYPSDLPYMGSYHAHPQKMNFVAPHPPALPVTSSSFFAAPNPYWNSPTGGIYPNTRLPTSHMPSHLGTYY
# Outline: as §1
# ELF1 = ELF1 (Homo sapiens, UniProt P32519 1-619); conditions: protein: recombinant; tags: N-terminal GST; dsDNA, one strand shown
# ELF1, sequence (P32519 whole entry): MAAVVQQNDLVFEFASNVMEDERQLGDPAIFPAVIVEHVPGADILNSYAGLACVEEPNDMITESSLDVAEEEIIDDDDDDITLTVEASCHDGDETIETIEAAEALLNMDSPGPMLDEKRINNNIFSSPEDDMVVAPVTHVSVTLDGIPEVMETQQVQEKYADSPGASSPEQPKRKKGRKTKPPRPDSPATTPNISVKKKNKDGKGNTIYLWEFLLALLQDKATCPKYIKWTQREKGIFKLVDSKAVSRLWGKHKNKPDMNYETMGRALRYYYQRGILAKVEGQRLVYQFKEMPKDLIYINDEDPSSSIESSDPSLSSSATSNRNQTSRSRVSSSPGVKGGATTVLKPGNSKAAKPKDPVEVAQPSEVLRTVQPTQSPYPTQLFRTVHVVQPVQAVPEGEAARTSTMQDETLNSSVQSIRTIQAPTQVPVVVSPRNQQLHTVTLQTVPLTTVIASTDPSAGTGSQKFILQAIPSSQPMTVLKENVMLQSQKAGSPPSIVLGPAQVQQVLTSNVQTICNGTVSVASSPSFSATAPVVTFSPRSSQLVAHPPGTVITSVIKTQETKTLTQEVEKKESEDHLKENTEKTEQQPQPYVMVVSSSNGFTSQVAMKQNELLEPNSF
# Outline: as §1
# EHF = target: T5, EHF (Homo sapiens, UniProt Q9NZC4 1-300); conditions: protein: recombinant; tags: N-terminal GST; dsDNA, one strand shown
# T5 sequence: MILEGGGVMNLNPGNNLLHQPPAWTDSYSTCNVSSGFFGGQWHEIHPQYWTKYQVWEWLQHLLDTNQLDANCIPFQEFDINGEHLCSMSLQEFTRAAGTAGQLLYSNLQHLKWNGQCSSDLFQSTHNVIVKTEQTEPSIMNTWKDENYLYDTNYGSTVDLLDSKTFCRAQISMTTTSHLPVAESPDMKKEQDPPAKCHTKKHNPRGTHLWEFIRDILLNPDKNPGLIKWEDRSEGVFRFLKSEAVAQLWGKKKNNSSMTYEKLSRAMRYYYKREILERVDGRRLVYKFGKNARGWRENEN
# Outline: as §1
# SPI1 = SPI1 (Homo sapiens, UniProt P17947 1-270); conditions: protein: recombinant; tags: N-terminal GST; dsDNA, one strand shown
# Outline: as §1
# SPIB = SPIB (Homo sapiens, UniProt Q01892 1-262); conditions: protein: recombinant; tags: N-terminal GST; dsDNA, one strand shown
# SPIB, sequence (Q01892 whole entry): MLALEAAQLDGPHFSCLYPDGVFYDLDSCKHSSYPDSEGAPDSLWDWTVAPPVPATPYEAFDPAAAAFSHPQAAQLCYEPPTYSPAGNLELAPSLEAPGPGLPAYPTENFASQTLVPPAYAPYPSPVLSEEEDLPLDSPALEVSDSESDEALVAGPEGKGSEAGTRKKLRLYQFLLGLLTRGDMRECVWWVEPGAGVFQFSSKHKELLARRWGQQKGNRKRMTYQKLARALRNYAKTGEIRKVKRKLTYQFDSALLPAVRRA
# Outline: as §1
# ELK3 = target: T6, ELK3 (Homo sapiens, UniProt P41970 1-407); conditions: protein: recombinant; tags: N-terminal GST; dsDNA, one strand shown
# T6 sequence: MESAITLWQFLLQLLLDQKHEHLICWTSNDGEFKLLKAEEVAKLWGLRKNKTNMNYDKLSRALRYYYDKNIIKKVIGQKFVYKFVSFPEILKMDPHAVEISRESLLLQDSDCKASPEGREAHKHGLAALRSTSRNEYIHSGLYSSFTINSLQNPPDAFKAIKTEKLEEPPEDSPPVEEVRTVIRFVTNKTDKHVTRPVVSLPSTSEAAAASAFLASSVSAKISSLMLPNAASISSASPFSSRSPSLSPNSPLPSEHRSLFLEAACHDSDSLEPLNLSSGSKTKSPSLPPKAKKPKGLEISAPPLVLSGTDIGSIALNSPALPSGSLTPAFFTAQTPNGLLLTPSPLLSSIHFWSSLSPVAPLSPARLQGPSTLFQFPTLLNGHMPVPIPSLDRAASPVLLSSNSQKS
# Outline: as §1
# FEV = target: T7, FEV (Homo sapiens, UniProt Q99581 1-238); conditions: protein: recombinant; tags: N-terminal GST; dsDNA, one strand shown
# T7 sequence: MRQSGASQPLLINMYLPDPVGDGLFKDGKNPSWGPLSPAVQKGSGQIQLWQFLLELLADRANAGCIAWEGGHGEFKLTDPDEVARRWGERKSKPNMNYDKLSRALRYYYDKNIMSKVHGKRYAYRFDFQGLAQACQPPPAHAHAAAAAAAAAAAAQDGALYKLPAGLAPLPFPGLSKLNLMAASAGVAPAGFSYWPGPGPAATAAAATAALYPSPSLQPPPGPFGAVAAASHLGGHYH
# Outline: as §1
# ETV5 = ETV5 (Homo sapiens, UniProt P41161 1-510); conditions: protein: recombinant; tags: N-terminal GST; dsDNA, one strand shown
# ETV5, sequence (P41161 whole entry): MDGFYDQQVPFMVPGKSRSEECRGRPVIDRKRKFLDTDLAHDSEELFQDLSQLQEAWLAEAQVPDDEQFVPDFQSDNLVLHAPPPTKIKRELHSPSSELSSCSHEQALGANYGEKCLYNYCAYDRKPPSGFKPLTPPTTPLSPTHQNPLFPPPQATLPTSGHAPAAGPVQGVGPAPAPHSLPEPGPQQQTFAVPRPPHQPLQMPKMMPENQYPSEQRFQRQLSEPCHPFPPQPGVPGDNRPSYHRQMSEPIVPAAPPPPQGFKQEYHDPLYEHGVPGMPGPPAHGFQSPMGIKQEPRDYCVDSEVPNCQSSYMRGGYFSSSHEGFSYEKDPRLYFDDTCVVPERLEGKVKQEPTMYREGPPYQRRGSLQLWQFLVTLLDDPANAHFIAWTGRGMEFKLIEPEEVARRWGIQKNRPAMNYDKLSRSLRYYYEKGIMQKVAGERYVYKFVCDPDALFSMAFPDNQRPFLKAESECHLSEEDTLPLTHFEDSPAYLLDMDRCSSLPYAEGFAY
# Outline: as §1
# HSF1 = HSF1 (Homo sapiens, UniProt Q00613 1-529); conditions: protein: recombinant; tags: N-terminal GST; chain copies: 3; dsDNA, one strand shown
# HSF1, sequence (Q00613 whole entry): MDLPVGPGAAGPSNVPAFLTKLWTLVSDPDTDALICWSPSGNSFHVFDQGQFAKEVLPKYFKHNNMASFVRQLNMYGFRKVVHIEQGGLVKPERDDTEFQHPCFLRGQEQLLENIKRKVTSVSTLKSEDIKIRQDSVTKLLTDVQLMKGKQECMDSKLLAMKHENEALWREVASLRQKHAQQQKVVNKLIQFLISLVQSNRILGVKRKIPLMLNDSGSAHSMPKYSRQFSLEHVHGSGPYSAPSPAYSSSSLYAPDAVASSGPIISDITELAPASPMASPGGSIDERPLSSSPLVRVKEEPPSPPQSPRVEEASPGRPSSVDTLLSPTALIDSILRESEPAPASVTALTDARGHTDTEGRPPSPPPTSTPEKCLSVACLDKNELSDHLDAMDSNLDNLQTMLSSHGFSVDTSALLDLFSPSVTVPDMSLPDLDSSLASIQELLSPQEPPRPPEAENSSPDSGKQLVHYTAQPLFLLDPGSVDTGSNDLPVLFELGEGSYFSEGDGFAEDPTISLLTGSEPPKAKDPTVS
# Outline: as §1
# SPIC = target: T8, SPIC (Homo sapiens, UniProt Q8N5J4 1-248); conditions: protein: recombinant; tags: N-terminal GST; dsDNA, one strand shown
# T8 sequence: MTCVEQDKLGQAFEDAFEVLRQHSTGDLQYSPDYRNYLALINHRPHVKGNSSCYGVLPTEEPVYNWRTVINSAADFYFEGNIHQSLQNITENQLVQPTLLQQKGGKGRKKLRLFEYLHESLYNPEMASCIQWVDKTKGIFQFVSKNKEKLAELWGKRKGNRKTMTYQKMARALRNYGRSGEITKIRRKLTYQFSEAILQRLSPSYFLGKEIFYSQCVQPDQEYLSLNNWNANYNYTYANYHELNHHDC
# Outline: as §1
# ELF4 = ELF4 (Homo sapiens, UniProt Q99607 1-663); conditions: protein: recombinant; tags: N-terminal GST; dsDNA, one strand shown
# ELF4, sequence (Q99607 whole entry): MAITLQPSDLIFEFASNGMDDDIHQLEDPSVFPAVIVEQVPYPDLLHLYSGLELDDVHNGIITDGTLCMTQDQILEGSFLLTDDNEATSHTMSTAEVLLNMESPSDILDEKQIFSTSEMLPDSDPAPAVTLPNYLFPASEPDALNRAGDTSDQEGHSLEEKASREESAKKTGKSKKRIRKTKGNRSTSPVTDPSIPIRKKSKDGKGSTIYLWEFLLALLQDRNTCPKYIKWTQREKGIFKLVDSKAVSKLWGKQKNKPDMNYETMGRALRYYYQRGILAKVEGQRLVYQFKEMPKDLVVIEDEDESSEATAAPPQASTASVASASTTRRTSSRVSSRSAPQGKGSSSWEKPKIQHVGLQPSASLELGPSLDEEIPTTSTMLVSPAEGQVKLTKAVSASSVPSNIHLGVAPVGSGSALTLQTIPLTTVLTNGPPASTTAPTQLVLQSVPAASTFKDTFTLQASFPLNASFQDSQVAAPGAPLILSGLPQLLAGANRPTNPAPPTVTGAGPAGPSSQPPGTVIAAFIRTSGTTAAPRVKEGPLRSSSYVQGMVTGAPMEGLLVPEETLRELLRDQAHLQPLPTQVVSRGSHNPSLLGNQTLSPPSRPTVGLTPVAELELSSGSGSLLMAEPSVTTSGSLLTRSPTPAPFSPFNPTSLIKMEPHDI
# Outline: as §1
# ELK4 = target: T9, ELK4 (Homo sapiens, UniProt P28324-2 1-405); conditions: protein: recombinant; tags: N-terminal GST; dsDNA, one strand shown
# T9 sequence: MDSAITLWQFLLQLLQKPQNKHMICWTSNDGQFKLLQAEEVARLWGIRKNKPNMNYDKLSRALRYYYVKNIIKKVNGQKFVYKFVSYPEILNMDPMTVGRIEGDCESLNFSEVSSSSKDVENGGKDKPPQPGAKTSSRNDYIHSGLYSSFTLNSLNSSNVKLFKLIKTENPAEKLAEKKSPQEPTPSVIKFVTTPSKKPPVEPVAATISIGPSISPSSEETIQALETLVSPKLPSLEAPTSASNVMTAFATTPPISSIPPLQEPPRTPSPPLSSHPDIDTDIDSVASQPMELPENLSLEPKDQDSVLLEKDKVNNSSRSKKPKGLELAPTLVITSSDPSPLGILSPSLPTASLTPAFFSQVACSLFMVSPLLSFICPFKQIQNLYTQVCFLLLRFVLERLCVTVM
# Outline: as §1
# ETV2 = target: T10, ETV2 (Homo sapiens, UniProt O00321 1-342); conditions: protein: recombinant; tags: N-terminal GST; dsDNA, one strand shown
# T10 sequence: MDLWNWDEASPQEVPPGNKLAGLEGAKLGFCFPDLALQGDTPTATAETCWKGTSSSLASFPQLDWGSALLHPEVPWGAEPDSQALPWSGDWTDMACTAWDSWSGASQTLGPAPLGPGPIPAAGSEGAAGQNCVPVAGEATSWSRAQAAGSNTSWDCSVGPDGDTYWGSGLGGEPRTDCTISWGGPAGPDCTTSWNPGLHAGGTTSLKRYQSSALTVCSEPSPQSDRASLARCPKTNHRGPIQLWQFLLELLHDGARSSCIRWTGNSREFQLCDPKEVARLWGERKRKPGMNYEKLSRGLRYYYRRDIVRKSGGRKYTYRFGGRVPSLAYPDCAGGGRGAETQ
# Outline: as §1
# ELF3 = target: T11, ELF3 (Homo sapiens, UniProt P78545 1-371); conditions: protein: recombinant; tags: N-terminal GST; dsDNA, one strand shown
# T11 sequence: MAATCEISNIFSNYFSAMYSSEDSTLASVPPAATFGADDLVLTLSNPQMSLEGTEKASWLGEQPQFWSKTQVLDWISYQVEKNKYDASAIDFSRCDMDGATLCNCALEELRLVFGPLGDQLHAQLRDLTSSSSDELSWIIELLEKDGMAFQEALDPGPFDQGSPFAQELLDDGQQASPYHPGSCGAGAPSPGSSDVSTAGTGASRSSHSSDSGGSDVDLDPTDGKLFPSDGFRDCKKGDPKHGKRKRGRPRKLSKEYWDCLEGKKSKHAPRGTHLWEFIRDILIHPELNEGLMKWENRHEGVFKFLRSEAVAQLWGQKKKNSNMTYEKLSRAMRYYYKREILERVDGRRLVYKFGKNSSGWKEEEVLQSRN
# Outline: as §1
# CRX = CRX (Homo sapiens, UniProt O43186 1-299); conditions: protein: recombinant; tags: N-terminal GST; dsDNA, one strand shown
# CRX, sequence (O43186 whole entry): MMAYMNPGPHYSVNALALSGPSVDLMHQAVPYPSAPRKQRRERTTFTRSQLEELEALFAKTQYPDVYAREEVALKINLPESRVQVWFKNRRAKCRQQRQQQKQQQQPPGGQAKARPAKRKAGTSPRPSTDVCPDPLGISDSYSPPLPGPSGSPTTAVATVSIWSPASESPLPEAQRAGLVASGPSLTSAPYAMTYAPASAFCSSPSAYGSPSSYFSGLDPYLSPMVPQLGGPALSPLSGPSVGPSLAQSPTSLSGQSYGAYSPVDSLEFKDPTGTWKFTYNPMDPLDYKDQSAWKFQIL
# Outline: as §1
# ETV1 = ETV1 (Homo sapiens, UniProt P50549 1-477); conditions: protein: recombinant; tags: N-terminal GST; dsDNA, one strand shown
# ETV1, sequence (P50549 whole entry): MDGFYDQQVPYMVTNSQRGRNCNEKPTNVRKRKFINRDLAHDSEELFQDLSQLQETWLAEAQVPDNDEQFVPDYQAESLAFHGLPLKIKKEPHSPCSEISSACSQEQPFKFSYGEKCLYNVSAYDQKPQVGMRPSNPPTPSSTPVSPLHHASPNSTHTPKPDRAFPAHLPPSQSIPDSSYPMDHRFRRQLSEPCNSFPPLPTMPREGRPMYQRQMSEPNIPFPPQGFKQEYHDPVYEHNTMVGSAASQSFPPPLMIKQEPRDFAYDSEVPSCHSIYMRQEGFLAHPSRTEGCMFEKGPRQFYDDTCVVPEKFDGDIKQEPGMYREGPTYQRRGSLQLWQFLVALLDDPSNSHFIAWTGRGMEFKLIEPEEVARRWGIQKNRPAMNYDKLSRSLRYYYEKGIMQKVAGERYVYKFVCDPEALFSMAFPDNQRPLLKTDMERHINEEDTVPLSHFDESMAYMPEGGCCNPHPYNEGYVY
# Outline: as §1
sequence,measurement,setting,value
GTTCCT,binding signal,FLI1,"1.73 fold enrichment (6-mer frequency, TF over GST control)"
same,binding signal,ELK1,"1.69 fold enrichment (6-mer frequency, TF over GST control)"
same,binding signal,GABPA,"1.64 fold enrichment (6-mer frequency, TF over GST control)"
same,binding signal,ERG,"1.86 fold enrichment (6-mer frequency, TF over GST control)"
same,binding signal,ELF1,"1.72 fold enrichment (6-mer frequency, TF over GST control)"
same,binding signal,EHF,"1.73 fold enrichment (6-mer frequency, TF over GST control)"
same,binding signal,SPI1,"2.34 fold enrichment (6-mer frequency, TF over GST control)"
same,binding signal,SPIB,"1.84 fold enrichment (6-mer frequency, TF over GST control)"
same,binding signal,ELK3,"1.77 fold enrichment (6-mer frequency, TF over GST control)"
same,binding signal,FEV,"1.75 fold enrichment (6-mer frequency, TF over GST control)"
same,binding signal,ETV5,"1.91 fold enrichment (6-mer frequency, TF over GST control)"
same,binding signal,HSF1,"1.43 fold enrichment (6-mer frequency, TF over GST control)"
same,binding signal,SPIC,"1.96 fold enrichment (6-mer frequency, TF over GST control)"
same,binding signal,ELF4,"1.6 fold enrichment (6-mer frequency, TF over GST control)"
same,binding signal,ELK4,"1.48 fold enrichment (6-mer frequency, TF over GST control)"
same,binding signal,ETV2,"1.65 fold enrichment (6-mer frequency, TF over GST control)"
same,binding signal,ELF3,"1.6 fold enrichment (6-mer frequency, TF over GST control)"
same,binding signal,CRX,"1.07 fold enrichment (6-mer frequency, TF over GST control)"
same,binding signal,ETV1,"1.79 fold enrichment (6-mer frequency, TF over GST control)"
